Assays:
Test in all cases: log2 ratio of Biotin-Ahx-Ub-VS probe labelling (fragment/DMSO); higher = less target engagement (more negative = stronger competition), active = hit call of the paper (q ≤ 0.05, log2 ratio ≤ -1)
Details in all cases: compound concentration: 200 uM; treatment time: 3 h
USP42 = biological target: T1, USP42 (UniProt Q9H9J4)
T1 sequence (whole entry): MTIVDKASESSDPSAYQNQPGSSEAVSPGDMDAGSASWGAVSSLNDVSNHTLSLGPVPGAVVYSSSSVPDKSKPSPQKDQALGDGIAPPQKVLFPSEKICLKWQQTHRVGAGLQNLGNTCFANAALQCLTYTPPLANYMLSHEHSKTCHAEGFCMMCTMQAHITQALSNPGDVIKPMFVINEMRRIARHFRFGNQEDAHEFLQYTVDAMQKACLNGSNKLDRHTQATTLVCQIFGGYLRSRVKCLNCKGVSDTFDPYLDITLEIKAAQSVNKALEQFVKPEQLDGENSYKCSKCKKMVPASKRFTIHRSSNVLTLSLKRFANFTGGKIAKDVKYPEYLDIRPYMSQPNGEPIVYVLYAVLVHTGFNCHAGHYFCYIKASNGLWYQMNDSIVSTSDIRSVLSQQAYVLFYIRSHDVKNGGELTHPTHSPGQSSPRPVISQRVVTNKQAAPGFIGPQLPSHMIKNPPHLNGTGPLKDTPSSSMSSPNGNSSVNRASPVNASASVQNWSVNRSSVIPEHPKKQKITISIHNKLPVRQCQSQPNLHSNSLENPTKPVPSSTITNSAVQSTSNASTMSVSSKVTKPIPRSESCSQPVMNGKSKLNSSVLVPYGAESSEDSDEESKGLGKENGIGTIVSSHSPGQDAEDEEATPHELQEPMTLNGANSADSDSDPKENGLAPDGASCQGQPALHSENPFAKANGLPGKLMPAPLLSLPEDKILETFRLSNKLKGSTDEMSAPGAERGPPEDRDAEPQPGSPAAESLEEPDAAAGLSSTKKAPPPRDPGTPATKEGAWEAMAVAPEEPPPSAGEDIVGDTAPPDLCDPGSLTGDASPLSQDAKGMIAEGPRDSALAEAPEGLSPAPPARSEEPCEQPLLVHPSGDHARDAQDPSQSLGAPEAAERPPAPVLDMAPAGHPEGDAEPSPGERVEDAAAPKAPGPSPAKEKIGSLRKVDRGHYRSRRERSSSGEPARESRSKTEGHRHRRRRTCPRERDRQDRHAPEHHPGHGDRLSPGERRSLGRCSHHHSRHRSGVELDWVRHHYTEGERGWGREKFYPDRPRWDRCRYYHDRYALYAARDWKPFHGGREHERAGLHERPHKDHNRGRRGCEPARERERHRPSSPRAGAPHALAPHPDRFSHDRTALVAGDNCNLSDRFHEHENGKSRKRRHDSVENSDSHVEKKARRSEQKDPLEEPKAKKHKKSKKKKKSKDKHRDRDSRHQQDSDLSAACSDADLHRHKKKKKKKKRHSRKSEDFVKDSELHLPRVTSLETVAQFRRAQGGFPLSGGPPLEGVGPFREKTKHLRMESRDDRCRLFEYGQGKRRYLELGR
Summary of the method: (§1)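 HEK293T lysate (495 µg per sample, in Tris/CHAPS/IGEPAL buffer with protease inhibitors) was treated in triplicate with fragment at 200 µM or with DMSO for 3 h. It was then treated with Biotin-Ahx-Ub-VS (0.5 µM final) for 1 h. Labelled DUBs were NeutrAvidin-enriched, digested with LysC and trypsin, and run by diaPASEF LC-MS/MS. Spectronaut label-free quantities were global-median-normalised. Values are average log2 ratios fragment/DMSO by unpaired t-test, using proteins with ≥2 unique peptides.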

USP46 = USP46 (UniProt P62068)
Chain of USP46 (P62068 whole entry): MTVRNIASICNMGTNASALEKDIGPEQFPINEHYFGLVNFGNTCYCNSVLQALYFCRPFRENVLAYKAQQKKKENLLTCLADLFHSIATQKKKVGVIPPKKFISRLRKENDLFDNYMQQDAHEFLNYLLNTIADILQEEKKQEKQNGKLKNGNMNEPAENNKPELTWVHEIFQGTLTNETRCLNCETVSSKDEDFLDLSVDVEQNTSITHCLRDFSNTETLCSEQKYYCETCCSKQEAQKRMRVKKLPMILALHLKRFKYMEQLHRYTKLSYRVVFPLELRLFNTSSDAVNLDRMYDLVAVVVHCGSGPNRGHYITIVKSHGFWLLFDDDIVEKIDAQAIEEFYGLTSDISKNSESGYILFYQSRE
Summary of the method: as §1

USP47 = biological target: T2, USP47 (UniProt Q96K76)
T2 sequence (whole entry): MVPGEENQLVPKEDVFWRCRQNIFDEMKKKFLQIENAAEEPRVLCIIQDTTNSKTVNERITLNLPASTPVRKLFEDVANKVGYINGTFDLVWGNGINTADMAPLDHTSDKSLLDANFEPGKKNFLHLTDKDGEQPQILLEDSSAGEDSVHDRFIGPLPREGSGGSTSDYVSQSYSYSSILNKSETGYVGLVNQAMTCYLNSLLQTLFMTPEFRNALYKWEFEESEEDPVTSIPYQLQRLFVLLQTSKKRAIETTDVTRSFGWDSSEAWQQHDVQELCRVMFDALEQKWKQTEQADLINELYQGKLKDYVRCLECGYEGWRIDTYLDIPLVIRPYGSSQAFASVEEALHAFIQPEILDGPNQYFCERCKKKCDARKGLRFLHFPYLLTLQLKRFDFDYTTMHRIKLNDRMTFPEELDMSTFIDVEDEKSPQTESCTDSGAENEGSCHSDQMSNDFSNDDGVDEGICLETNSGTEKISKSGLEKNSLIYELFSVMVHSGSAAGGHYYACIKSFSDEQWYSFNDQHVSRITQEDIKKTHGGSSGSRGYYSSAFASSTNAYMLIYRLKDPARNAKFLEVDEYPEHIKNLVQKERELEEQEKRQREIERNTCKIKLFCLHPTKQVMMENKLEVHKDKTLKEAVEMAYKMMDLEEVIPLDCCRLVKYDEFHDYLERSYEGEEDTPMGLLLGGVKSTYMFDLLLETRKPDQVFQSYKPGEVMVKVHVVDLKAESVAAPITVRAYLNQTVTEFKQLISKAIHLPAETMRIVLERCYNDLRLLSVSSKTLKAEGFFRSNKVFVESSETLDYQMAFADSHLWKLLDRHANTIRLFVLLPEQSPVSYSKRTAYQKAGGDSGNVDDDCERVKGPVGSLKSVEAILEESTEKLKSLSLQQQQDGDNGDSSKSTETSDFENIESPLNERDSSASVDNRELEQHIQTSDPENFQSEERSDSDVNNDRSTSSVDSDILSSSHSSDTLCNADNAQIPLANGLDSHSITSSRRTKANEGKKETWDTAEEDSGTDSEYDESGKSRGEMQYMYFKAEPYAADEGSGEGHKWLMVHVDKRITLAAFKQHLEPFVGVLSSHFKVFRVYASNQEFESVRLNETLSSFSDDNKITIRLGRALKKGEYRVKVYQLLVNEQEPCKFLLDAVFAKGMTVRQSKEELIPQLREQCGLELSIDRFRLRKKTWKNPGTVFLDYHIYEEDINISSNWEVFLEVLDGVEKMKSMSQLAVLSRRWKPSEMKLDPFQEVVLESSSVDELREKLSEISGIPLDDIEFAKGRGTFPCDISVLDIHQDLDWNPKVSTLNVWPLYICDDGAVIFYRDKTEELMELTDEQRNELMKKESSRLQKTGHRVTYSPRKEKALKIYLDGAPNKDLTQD
Summary of the method: as §1

USP48 = biological target: T3, USP48 (UniProt Q86UV5)
T3 sequence (whole entry): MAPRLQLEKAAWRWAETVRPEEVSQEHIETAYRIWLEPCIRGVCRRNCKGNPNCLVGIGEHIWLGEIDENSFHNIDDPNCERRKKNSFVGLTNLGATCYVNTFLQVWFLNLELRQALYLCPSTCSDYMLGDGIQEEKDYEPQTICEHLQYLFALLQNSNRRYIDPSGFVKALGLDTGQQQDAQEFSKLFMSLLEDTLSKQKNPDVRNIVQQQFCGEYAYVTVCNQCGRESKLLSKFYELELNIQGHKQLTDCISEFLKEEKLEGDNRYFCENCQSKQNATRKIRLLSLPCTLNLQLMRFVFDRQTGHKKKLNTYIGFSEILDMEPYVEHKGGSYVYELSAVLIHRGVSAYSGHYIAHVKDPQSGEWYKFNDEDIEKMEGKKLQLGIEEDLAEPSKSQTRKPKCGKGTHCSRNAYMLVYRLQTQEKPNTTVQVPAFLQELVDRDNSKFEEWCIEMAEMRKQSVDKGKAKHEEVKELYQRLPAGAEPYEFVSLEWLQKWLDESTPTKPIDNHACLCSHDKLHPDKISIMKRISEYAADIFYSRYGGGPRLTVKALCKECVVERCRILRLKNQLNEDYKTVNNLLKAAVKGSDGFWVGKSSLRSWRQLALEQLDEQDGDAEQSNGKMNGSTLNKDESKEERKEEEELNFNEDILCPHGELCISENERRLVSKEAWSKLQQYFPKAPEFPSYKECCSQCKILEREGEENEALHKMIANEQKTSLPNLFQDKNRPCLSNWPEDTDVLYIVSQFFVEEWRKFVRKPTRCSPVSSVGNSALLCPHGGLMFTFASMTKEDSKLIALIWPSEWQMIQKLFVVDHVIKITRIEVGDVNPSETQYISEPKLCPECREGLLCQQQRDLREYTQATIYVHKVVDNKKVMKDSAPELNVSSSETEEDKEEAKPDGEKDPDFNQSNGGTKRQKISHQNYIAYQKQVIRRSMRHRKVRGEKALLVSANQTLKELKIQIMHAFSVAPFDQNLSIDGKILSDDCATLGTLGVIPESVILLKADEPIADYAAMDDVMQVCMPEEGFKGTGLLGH
Summary of the method: as §1

USP5 = biological target: T4, USP5 (UniProt P45974)
T4 sequence (whole entry): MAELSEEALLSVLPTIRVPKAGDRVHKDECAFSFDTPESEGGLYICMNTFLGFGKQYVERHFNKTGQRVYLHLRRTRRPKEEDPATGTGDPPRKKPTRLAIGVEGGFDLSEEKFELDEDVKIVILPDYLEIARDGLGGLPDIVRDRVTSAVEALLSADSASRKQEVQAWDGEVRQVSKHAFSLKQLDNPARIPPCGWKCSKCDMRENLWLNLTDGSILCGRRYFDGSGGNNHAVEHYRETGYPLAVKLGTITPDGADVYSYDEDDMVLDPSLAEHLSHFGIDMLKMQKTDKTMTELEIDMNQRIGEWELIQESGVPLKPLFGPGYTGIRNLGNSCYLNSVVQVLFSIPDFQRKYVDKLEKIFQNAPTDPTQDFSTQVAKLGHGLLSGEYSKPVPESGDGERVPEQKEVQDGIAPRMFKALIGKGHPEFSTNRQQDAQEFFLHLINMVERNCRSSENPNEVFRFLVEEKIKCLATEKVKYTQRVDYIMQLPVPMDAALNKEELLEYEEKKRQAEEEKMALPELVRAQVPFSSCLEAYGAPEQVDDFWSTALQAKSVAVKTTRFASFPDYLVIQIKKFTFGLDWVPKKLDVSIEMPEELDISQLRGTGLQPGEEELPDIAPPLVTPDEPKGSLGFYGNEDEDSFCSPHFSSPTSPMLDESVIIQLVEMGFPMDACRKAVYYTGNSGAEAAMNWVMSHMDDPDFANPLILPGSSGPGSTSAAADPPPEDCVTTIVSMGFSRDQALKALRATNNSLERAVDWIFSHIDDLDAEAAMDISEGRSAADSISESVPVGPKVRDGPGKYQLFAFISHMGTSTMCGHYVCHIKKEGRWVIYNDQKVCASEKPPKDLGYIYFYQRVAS
Summary of the method: as §1

USP54 = USP54 (UniProt Q70EL1)
Chain of USP54 (Q70EL1 whole entry): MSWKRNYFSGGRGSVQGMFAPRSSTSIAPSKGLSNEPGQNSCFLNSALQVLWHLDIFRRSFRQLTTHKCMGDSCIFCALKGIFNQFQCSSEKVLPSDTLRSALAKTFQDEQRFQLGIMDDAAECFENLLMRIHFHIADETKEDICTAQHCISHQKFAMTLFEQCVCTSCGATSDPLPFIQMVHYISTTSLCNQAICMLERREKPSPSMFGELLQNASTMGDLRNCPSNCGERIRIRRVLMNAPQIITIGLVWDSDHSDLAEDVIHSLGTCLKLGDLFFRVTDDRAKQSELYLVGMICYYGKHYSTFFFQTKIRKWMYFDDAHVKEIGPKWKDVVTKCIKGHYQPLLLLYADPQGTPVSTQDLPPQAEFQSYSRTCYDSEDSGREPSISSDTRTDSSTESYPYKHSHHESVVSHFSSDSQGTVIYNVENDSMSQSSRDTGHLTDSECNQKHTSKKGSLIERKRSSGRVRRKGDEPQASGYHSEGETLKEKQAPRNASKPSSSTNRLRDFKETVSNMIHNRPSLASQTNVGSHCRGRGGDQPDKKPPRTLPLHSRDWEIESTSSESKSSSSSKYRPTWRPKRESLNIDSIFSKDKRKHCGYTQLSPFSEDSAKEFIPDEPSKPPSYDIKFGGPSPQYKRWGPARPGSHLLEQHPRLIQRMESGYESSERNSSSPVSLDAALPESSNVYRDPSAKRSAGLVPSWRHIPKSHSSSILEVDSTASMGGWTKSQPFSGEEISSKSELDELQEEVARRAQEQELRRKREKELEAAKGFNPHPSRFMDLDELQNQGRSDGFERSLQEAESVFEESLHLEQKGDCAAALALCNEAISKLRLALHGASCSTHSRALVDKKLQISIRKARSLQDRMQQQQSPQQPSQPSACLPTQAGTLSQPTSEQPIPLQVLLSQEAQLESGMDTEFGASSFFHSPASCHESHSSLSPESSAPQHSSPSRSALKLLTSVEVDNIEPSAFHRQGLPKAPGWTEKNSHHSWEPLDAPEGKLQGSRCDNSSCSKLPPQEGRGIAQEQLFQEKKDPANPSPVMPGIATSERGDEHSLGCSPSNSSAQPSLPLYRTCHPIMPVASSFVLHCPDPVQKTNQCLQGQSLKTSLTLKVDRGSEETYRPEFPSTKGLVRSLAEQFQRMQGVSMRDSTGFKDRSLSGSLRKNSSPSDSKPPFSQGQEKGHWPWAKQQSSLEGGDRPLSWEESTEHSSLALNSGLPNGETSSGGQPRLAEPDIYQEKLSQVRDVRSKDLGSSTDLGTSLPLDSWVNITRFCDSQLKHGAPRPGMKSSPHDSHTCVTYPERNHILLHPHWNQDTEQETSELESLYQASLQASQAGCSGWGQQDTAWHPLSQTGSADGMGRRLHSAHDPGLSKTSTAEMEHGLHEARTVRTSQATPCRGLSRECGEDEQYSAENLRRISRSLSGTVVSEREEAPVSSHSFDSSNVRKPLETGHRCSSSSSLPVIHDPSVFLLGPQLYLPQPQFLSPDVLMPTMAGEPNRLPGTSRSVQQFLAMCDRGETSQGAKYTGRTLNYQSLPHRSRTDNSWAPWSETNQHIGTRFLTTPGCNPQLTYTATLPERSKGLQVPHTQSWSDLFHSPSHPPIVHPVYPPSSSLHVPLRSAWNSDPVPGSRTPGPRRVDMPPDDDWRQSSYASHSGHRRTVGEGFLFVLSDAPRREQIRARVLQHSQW
Summary of the method: as §1

USP7 = USP7 (UniProt Q93009)
Chain of USP7 (Q93009 whole entry, looked up): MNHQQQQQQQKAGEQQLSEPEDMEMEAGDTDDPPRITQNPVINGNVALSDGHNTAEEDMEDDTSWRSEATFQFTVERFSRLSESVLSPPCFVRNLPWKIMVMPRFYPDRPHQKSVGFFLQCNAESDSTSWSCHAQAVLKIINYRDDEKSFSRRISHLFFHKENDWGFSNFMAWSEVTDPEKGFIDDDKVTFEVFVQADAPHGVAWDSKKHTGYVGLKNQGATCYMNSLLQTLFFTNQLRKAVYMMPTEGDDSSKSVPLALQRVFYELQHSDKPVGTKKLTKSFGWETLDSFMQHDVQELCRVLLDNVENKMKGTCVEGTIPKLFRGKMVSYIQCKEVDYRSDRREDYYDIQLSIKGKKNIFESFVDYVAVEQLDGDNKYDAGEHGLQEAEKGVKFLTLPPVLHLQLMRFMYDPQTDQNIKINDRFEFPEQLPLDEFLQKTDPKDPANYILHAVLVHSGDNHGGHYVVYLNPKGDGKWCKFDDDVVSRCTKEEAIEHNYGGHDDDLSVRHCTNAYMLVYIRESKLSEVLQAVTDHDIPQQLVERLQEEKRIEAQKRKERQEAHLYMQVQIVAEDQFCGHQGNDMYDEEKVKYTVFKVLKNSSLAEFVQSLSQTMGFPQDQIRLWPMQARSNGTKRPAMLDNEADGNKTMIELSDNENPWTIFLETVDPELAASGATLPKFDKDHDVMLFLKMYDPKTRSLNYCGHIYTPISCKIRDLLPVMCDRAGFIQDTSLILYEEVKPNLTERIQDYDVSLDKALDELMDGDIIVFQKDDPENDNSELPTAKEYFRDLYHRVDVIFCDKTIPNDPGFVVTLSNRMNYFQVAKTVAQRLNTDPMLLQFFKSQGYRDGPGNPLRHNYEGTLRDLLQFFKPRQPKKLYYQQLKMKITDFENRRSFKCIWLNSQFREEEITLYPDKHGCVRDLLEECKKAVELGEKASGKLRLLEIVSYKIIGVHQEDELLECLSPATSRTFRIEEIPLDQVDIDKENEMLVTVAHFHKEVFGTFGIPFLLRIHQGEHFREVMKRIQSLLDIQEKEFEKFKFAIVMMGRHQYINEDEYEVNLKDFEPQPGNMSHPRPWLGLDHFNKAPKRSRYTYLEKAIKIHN
Summary of the method: as §1

USP8 = biological target: T5, USP8 (UniProt P40818)
T5 sequence (whole entry): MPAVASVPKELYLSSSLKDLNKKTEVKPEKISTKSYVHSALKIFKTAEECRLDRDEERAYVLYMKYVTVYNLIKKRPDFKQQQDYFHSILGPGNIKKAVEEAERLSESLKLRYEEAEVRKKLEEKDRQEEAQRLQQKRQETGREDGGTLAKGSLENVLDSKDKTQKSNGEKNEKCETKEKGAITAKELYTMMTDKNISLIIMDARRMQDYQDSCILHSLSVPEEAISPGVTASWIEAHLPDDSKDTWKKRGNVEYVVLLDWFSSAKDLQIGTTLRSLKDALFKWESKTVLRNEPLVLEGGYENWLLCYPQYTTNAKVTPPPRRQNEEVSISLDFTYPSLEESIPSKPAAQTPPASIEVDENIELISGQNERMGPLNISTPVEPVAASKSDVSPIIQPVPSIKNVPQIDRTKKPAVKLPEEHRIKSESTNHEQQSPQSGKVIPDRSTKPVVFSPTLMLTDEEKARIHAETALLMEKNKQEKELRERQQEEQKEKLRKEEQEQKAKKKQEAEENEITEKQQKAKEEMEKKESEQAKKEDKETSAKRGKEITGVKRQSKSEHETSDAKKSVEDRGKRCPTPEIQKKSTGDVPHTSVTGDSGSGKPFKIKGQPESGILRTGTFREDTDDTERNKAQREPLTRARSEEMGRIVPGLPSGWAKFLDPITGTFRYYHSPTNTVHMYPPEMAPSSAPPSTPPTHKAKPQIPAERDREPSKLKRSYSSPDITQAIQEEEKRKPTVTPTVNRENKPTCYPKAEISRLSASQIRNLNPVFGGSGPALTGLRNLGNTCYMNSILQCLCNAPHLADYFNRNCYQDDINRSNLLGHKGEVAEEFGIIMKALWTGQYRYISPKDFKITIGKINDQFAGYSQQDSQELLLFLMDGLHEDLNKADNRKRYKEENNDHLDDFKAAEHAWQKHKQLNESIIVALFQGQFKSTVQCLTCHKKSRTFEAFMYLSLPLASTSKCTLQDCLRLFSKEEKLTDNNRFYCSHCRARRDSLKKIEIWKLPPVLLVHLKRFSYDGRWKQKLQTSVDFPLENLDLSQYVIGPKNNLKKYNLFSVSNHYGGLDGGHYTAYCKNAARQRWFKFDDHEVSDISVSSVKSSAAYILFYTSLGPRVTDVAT
Summary of the method: as §1

USP9X = USP9X (UniProt Q93008)
Summary of the method: as §1

UniProt O00487 = biological target: UniProt O00487
Chain of UniProt O00487 (O00487 whole entry): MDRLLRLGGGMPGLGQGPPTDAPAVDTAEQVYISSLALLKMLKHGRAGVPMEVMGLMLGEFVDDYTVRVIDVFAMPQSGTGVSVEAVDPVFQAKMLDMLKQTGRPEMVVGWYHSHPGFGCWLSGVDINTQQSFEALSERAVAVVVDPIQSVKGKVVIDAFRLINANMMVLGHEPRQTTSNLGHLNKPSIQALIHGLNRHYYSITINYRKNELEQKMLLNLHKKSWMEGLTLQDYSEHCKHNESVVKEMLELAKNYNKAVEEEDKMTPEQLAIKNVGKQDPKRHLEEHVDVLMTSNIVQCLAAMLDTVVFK
Summary of the method: as §1

Measured: log2 ratio of Biotin-Ahx-Ub-VS probe labelling

O=C(CCl)NCC1(c2ccccc2)CC1
inactive: USP42 -0.475 | USP46 0.0609 | USP47 -0.388 | USP48 -0.502 | USP5 0.023 | USP54 0.574 | USP7 -0.075 | USP8 -0.144 | USP9X -0.121 | UniProt O00487 -0.00244

Source: the supplement of paper PMC11732987, “Enantioselective OTUD7B fragment discovery through chemoproteomics screening and high-throughput optimisation” (Communications Chemistry, 2025)
